Measured values as given in PubChem BioAssay AID2732 (Emory University Molecular Libraries Screening Center, 2010).
Out of some 220,000 compounds screened, about 8,200 (3.7%) were called active. The list comes from a sample in which actives are over-represented; it also holds similar structures and randomly drawn compounds. A number with no mark means an inactive call.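 Rule for the calls: active = compounds that reduced the stress-induced luciferase reporter signal by more than about 70% of percent inhibition (limit read from the data); inactive = the rest.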

assay: blockers of ER-stress CHOP reporter expression – cell-based, unfolded protein response, luciferase reporter, primary screen (AID 2732); details: CHO-K1 CHOP-promoter luciferase, tunicamycin-induced, 15-18 h; at 10 µM; stronger effect = higher value;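 note: 0% = tunicamycin plus vehicle and 100% = wells without tunicamycin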

Structure (SMILES) | inhibition
Cc1cc(C)c(C)c(S(=O)(=O)N[C@@H](C)C(=O)OC(C)C(=O)NC(N)=O)c1C (stereo partly specified) | -9.66%
O=C(CCn1c(=O)[nH]c2ccccc2c1=O)NCCCN1CCN(c2cccc(Cl)c2)CC1 | -9.62%
COC(=O)C(C)Sc1nc2c(c(=O)n(C)c(=O)n2C)n1Cc1cccc(C)c1 (stereo unspecified) | 11.8%
Cc1nn(Cc2ccc(Cl)cc2)c(Cl)c1/C=N/NC(=O)CNc1ccccc1F | 96.1% (active)
COc1ccc(Br)c2c1C(=O)CC2 | 10.2%
COC(=O)c1ccc(S(=O)(=O)N(CCO)Cc2ccccc2)n1C | -4.99%
O=C1c2cccc3cc(Br)cc(c23)C(=O)N1Nc1ccccc1 | 63.7%
COC(=O)c1sc(C(F)(F)F)c(-c2ccccc2)c1S(=O)(=O)N(C)C | 21.3%
CC(=O)Nc1ccc(S(=O)(=O)N2CCSCC2)cc1 | -25.3%
O=C(Nc1ccc(F)cc1F)N1CCCN(CCOc2ccccc2)CC1 | -11%
Cn1nccc1NS(=O)(=O)c1ccc(F)cc1 | -5.82%
CCOC(=O)c1ccc(N2C(=O)CC(N3CCC(C(=O)OCC)CC3)C2=O)cc1 (stereo unspecified) | 1.79%
CCCN(CCC)CC(O)COc1ccccc1C(=O)Nc1ccccc1 (stereo unspecified) | 16.4%
CC(C)(C)Oc1ncc(Br)c(OC(C)(C)C)n1 | 23.2%
CCOC(=O)c1cc(C)nc(S(C)(=O)=O)c1C#N | -90.6%
COc1ccccc1Cn1c(CO)nc2ccccc21 | 6.99%
COc1ccc(OC)c(Nc2nc3ccccc3n3cnnc23)c1 | 24.5%
O=C(Nc1ccccc1Cl)/C(Cl)=C(\Cl)S(=O)c1ccccc1 (stereo unspecified) | 108% (active)
O=C(CN1CCN(c2nc(-c3ccccc3)cs2)CC1)NCc1ccc2c(c1)OCO2 | 63.6%
Clc1ccc2nc(-c3ccccc3)nc(C(Cl)Cl)c2c1 | 75.6% (active)
CCOC(=O)c1c(C)nn(-c2ncccc2NC(=O)CCC(=O)O)c1C | 15.2%

Structure (SMILES) | inhibition
CCCOc1cc(C)c(S(=O)(=O)n2nnc3ccccc32)cc1C | -25.8%
O=[N+]([O-])c1ccc(N/N=C2/CCCCC2c2ccccn2)c([N+](=O)[O-])c1 (stereo unspecified) | 80.1% (active)
CCOC(=O)Cc1cc(=O)[nH]c(/N=C(\N)Nc2ccc(OC)cc2)n1 | -6.01%
FC(F)(F)c1cccc(N/N=C/c2ccccc2)c1 | 69%
Cc1ccc(NNC(=O)c2cccs2)cc1Cl | -7.82%
COc1cc2[nH]c(=S)n(Cc3ccc(C)o3)c(=O)c2cc1OC | 7.74%
O=C(/C=C/c1ccc(Cl)c([N+](=O)[O-])c1)c1ccc(O)cc1 | -208%
COCCn1nnnc1C(c1ccccc1Cl)N1CCN(c2ccccc2OC)CC1 (stereo unspecified) | 81.6% (active)
COc1ccc2c(CC(=O)OCC(=O)NC(N)=O)coc2c1 | 8.09%
Cc1ccccc1NC(=S)Nc1cccc([N+](=O)[O-])c1 | 4.63%
O=C(O)c1ccc(NC(=O)c2cccs2)cc1 | 28.8%
O=C(COC(=O)c1ccc[nH]c1=O)Nc1ccc2c(c1)OC(F)(F)O2 | -4.76%
Cn1c2ccccc2c2cc(/C=C(\NC(=O)c3ccccc3)C(=O)NCC(=O)O)ccc21 | -15.8%
CC(Oc1ccc(Cl)cc1)C(=O)OCC(=O)Nc1ncc(Cl)cc1Cl (stereo unspecified) | 2.69%
C=CCNC(=O)CSc1nc2scc(-c3ccco3)c2c(=O)n1CC=C | -19.4%
Cn1cccc1/C=C1\SC(=S)N(NC(=O)c2ccc(Cl)cc2)C1=O | 20.4%
CC1CCN(C(=O)c2ccc(CSc3ccc(Cl)cc3)cc2)CC1 | 80.3% (active)
COc1ccc(-c2cc(C(F)(F)F)nc(SCC(=O)Nc3ccc4c(c3)OCO4)n2)cc1OC | 22.4%
Cc1c(-c2ccccc2)n[nH]c1C(=O)N=Nc1c(O)[nH]c2ccccc12 | 106% (active)
COc1ccc(C)cc1-n1nnnc1SCc1nc2ccccc2c(=O)[nH]1 | 12.6%
Cn1c(=N)n(CC(O)c2cccs2)c2ccccc21 (stereo unspecified) | 14.4%

Structure (SMILES) | inhibition
O=C1COc2ccc(C(=O)COC(=O)c3cccnc3Cl)cc2N1 | -9.06%
CCOc1ccc2nc(SC(CC)C(=O)Nc3cc(C)on3)sc2c1 (stereo unspecified) | 27.5%
O=C(Nc1cc(C(F)(F)F)ccc1Cl)c1cc(C2CC2)on1 | 67%
NCCCCCC(=O)N/N=C/c1ccc2nccnc2c1 | 16.6%
COc1ccc(/C=C/C(=O)Nc2ccc3c(c2)OCCO3)cc1OC | -1%
FC(F)(F)c1cccc(-c2nc(COc3ccc(Cl)cc3Cl)no2)c1 | -14.1%
Nc1nc(O)c(CC(=O)O)s1 | 9.65%
Cc1cc(N2CCOCC2)nc2ccc(NC(=S)N3CCN(Cc4ccccc4)CC3)cc12 | 80.6% (active)
O=C(/C(=C/c1cccc(Cl)c1)c1nc2ccccc2[nH]1)c1ccccc1 | 92.6% (active)
CC1(C)COC(c2cccn2Cc2ccccc2Cl)=N1 | 71.8% (active)
COc1ccc(OC(C)C(=O)NCCc2nc3ccccc3[nH]2)cc1 (stereo unspecified) | 12.8%
O=C(NC1CC1)C1=C[C@H](c2c[nH]c3ccccc23)C[C@H](OCc2ccc(CO)cc2)O1 | 0.14%
O=C(COC(=O)c1ccc(F)cc1)Nc1nc2ccc([N+](=O)[O-])cc2s1 | 7.2%
CCOC(=O)C1=C(C)Nc2nc3ccccc3n2C1c1cccs1 (stereo unspecified) | 18%
O=C(Nc1ccc(C(=O)O)cc1)/C(=C/c1ccc([N+](=O)[O-])cc1)NC(=O)c1ccccc1 | -5.43%
CCc1nc(C)ccc1OCC(=O)N(CC)CC | 18.9%
CCc1c(C)nc(N2CCN(Cc3ccccc3)CC2)[nH]c1=O | 80% (active)
COc1cc(NC(=O)c2cncc(-c3ccc(C#N)cc3)c2)cc(C(=O)Nc2cccc(C(F)(F)F)c2)c1 | 22.1%
CCN(CC)S(=O)(=O)c1cc([N+](=O)[O-])ccc1NNC(=O)Nc1ccccc1 | 94.6% (active)
